# In PubChem BioAssay AID2162 (National Center for Advancing Translational Sciences (NCATS), 2009):
# Records with an inconclusive call do not appear. The source made the active and inactive calls. The call rests on the fitted dose curve; in most records, active means well fitted inhibition curve with a large enough effect; inconclusive means small, poorly fitted or top-dose-only effect; inactive means flat fitted curve, though single readings scatter.
# Target: Polyunsaturated fatty acid lipoxygenase ALOX12 (Homo sapiens) (UniProt P18054)
# Sequence (P18054 whole entry, looked up): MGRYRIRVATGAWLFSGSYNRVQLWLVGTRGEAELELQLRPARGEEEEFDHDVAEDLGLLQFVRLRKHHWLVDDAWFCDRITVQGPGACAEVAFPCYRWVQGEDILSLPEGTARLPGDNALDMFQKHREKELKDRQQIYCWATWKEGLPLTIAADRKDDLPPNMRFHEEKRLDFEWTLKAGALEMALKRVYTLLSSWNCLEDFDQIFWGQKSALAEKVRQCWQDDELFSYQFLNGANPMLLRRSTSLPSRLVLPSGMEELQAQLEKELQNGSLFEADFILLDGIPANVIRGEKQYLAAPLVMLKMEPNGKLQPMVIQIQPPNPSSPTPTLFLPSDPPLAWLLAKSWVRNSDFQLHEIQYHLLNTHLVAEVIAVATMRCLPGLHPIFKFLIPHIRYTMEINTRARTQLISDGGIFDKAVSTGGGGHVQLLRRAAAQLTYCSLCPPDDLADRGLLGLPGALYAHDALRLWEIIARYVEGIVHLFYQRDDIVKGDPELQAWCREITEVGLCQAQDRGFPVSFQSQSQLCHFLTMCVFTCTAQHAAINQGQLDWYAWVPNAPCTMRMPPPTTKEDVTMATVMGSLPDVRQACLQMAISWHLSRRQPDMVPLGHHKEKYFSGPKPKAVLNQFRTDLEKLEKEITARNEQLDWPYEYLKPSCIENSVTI
# Test: Confirmation qHTS Assay for Inhibitors of 12-hLO (12-human lipoxygenase)
# Details: purified 12-hLO, xylenol orange absorbance; active compounds read low
# Text: Assay Provider: Holman, T.R., University of California, Santa Cruz Screening Center PI: Austin, Christopher P. Screening Center: NIH Chemical Genomics Center Human lipoxygenase 12hLO is a member of the closely related lipoxygenase family of enzymes which catalyze the site-specific oxidation of arachidonic acid to various hormone precursor molecules and as such is a candidate for drug development in a variety of disease areas, such as cancer and inflammation. Inhibition of 12hLO activity was screened by utilizing arachidonic acid as a substrate. The extent of hydroperoxide product formation was measured by a secondary chromogenic reaction in which xylenol orange (XO, Sigma-Aldrich, cat. number 39,818-7) reacts with the ferric ions produced from the reaction between the hydroperoxide and ferrous ions. The Fe(III)-XO complex is characterized with red-shifted absorbance at 560 nm. A purified preparation of human 12hLO was supplied by Professor Ted Holman, University of California, Santa Cruz. This assay includes some confirmation and follow-up compounds for related primary screening assay AID 1452.
# Assay Protocol: Buffer: 25 mM Hepes pH 7.0, 0.01% Triton X-100. […] The absorbance at 405 and 573 nm were measured using ViewLux (Perkin-Elmer) High-throughput CCD imager and absorbance protocol settings. The 573-to-405 absorbance ratio was used to compute reaction progress.
structure (smiles),measurement,value
CCC(C)C(=O)c1c(O)c(C)c2oc3c(C)c(O)c(C(=O)C(C)CC)c(O)c3c2c1O (stereo unspecified),"activity change, negative = inhibition",-25.9% (inactive)
